Assay outcomes deposited in PubChem BioAssay by National Center for Advancing Translational Sciences (NCATS).
p53null 39C kill: p53 null cell cytotoxicity, nonpermissive temperature | actives 0.97% (n = 55,000) | Potency, µM (titrated, usually from 46.1 µM), for inactives: top-dose activity, negative = cell killing, actives largely listed as cytotoxic | H1299 p53-null (neo) cells, 39C, ATPlite viability, 24 h;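 further: potency means the concentration at half of the fitted maximal effect; 0% = DMSO only and -100% = full killing by 100 µM tamoxifen; nearly all actives have a fitted effect of over 50% in size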
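Luminescent ATP signal reported cell survival after H1299 lines (neo, p53 null; or p53 A138V) received up to 46 uM compound and 24 hr incubation at 39C.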
GPR32 ag: GPR32 (DRV1) agonism, beta-arrestin recruitment; CHO-K1 GPR32 beta-arrestin PathHunter luminescence, 90 min; zero percent set by DMSO-only wells; activation, % at 76.9 µM; O75388; actives 2.5% (n = 48,000); AID 1346428;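 active means activation of at least 60% and not above a set upper limit, about 1 call in 100 departs from these limits; inconclusive means activation of 40% to 60%, or above that upper limit; inactive means activation under 40%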; further: 0% is about no effect
Target sequence (O75388 whole entry, looked up): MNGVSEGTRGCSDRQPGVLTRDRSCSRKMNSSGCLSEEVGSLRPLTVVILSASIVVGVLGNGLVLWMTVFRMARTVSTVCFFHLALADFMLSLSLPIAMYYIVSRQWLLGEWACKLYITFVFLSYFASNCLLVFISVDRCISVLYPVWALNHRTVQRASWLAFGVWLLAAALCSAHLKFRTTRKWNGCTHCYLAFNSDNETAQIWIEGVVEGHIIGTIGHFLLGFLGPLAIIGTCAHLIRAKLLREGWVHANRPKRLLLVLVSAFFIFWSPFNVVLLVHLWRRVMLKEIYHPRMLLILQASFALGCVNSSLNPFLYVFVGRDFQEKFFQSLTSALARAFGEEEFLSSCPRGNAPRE
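Cells are plated overnight, treated with compounds in DMSO for 90 minutes at 37 °C, and developed with PathHunter detection reagent for 1 hour before luminescence is read; signal reflects beta-arrestin binding to GPR32 in engineered CHO-K1 cells.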
NTMT1 inhibitor: blocks human N-terminal methyltransferase 1 activity. NTMT1 MTase-Glo SAH luminescence, purified enzyme. Potency, µM (doses to about 114 µM), for the others: at the top dose activity change, negative = inhibition, hits mostly inhibitors. actives 2.5% (n = 59,000);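 further: potency means the concentration at half of the fitted maximal effect; plate controls were DMSO vehicle for no effect and no enzyme for full effect; nearly all actives have a fitted effect of over 65% in size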
Target sequence (Q9BV86 whole entry, looked up): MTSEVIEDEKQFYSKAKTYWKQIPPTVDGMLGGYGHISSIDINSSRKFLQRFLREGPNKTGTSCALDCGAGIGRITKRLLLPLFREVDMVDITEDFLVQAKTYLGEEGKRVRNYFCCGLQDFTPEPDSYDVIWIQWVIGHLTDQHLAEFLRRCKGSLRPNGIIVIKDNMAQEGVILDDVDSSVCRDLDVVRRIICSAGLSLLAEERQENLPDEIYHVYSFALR
FH mod: Identification of activators of human fumarate hydratase by quantitative high-throughput screening | FH coupled MDH/diaphorase resazurin fluorescence, 15 min | Potency, µM (doses to about 79.9 µM), for the others: top-dose activity change, negative = inhibition, usual class: inhibitors | actives 0.22% (n = 54,000) | AID 1347055, 2019; further: potency means the concentration at half of the fitted maximal effect; on the % scale 0 is the no-effect control and ±100 the full control effect; the screen sought activators but most active calls are inhibition curves; nearly all actives have a fitted effect of over 45% in size
p53null 32C kill: selectivity test: cytotoxicity in p53 null cells, permissive temperature | Potency, µM (highest dose often 46.1 µM), for the others: at the highest dose activity change, negative = cytotoxicity, hits mostly cytotoxic | actives 0.62% (n = 55,000) | H1299-neo p53 null cells, ATP luminescence, 24 h, 32C;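 further: potency means the concentration at half of the fitted maximal effect; 0% = DMSO only and -100% = full killing by 100 µM tamoxifen; nearly all actives have a fitted effect of over 55% in size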
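Overnight 37C seeding (600 cells/well) of H1299-neo preceded a 24 hr, 32C exposure to compounds up to 46 uM. ATP levels, read by luminescence after 20 min at RT, indicated surviving cells.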
GALC G270D up: galactocerebrosidase G270D activity enhancement, cell-based; P54803; 145M-Twi-hGALC-G270D cells (Twitcher mouse brain line with human GALC G270D), HMU-beta-Gal fluorescence, 48 h; Potency, µM (titrated, usually from 57.5 µM), actives largely listed as activators; actives 0.1% (n = 45,000); AID 1159614; further: potency means the concentration at half of the fitted maximal effect; 0% is about no effect; nearly all actives have a fitted effect of over 65% in size
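Mutant human GALC (G270D), stably expressed in a Twitcher mouse brain cell line lacking endogenous GALC, is measured in live-treated cells via 6-hexadecanoylamino-4-methylumbelliferyl-β-galactoside hydrolysis (0.1 mM final, pH 5.2) with fluorescent detection.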
Numbers without * were called inactive; i = inactive; ? = inconclusive; . = no result shown; ! = not confirmed by another sample; [ ] = dose if it differs, or a comment. A selection: hits, their analogues and other compounds. The true share with any hit is near 3.9%. Unless noted, the call rests on the fitted dose curve; in most records, active means well fitted curve in the direction sought with a large enough effect; inconclusive means small, poorly fitted or top-dose-only effect, or another doubt; inactive means no such curve, though single readings can be large; an effect the other way counts as inactive or inconclusive.

SMILES	p53null 39C kill	GPR32 ag	NTMT1 inhibitor	FH mod	p53null 32C kill	GALC G270D up
CC(C)c1ccc(NS(=O)(=O)c2ccc3[nH]cc(C(=O)NC4CCCCC4)c(=O)c3c2)cc1	?	0	-3%	?	49%	i
CCOC(=O)N1CCN(C(=O)c2ccc3c(c2)N(Cc2cc(C)ccc2C)C(=O)c2ccccc2S3=O)CC1 (stereo not drawn)	-9%	-12	89µM*	-17%	3%	i
CN(Cc1ccc(C(C)(C)C)cc1)Cc1cccc2ccccc12	.	68*	13%[57.5 µM]	1%[53.3 µM]	.	i
CCOc1ccc(CCNC(=O)c2ccc3[nH]c(C)c(C)c3c2)cc1	-2%	72*	-21%	?	-5%	i
CCc1ccc(S(=O)(=O)Nc2ccc3oc(C)c(C(=O)OCCOC)c3c2)cc1	37%	64*	.	.	28%	.
CC(C)C(=O)Oc1ccc(CO)cc1[C@H](CCN(C(C)C)C(C)C)c1ccccc1	.	.	22µM*!	?	.	.
CCCCCn1c(=N)n(CC(O)COc2cccc(C)c2)c2ccccc21 (stereo not drawn)	?	90*	-12%	2%	?	i
O=C1OC(C(=O)Nc2ccc(Cl)c(C(F)(F)F)c2)Cc2ccccc21 (stereo not drawn)	-17%	80*	.	.	-1%	.
CCC1=CC2CN(C1)Cc1c([nH]c3ccccc13)[C@@](C(=O)OC)(c1cc3c(cc1OC)N(C)[C@H]1[C@@](O)(C(=O)OC)[C@H](OC(C)=O)[C@]4(CC)C=CCN5CC[C@]31[C@@H]54)C2 (stereo partly drawn)	.	.	-1%[29.8 µM]	5%[53.3 µM]	.	.
Cc1ccccc1NC(=O)c1c(NC(=O)C(F)(F)F)sc2c1CCCCC2	?	20	-6%	?	?	i
C[C@@H]1CC[C@]2(C(=O)O)CC[C@]3(C)C(=CCC4[C@@]5(C)C[C@@H](O)[C@H](O)[C@@](C)(CO)C5CC[C@]43C)C2[C@]1(C)O (stereo partly drawn)	.	.	10%[29.8 µM]	0%[53.3 µM]	.	.
COc1ccc(-n2nc3c(N4CCC(C(=O)NCc5cccc(F)c5)CC4)nnc(C)c3c2C)cc1	3.2µM*	-5	-5%	-1%	-12%	i
CC(C)C1NC(=O)CNC(=O)C2CCCN2C(=O)C(Cc2c[nH]c3ccccc23)NC(=O)CNC(=O)C(Cc2ccc(O)cc2)NC(=O)CNC1=O (stereo not drawn)	.	.	15%[12.6 µM]	1%[20.6 µM]	.	.
O=C1SC(Nc2ccc(Cl)cc2)C(=O)N1Cc1ccccc1 (stereo not drawn)	-15%	-79	-7%	3%	18%	i
CCOc1cccc(C2c3c(-c4cc(C)ccc4O)n[nH]c3C(=O)N2Cc2ccco2)c1 (stereo not drawn)	?	28	2%	?	?	i
NS(=O)(=O)OC[C@@H]1C[C@@H](n2ccc3c(N[C@H]4CCc5ccccc54)ncnc32)C[C@@H]1O	.	.	40µM*!	1%	.	.
O=c1cc(NCCCN[C@@H]2CCOc3c(Br)cc(Br)cc32)[nH]c2ccsc12	.	.	-10%[57.5 µM]	-6%	.	.
CCC(Cc1ccccc1)NC(=O)Cn1nc(C)n2c(cc3occc32)c1=O (stereo not drawn)	-9%	-9	89µM*	-2%	2%	i
CCc1ccc(CNC(=O)c2ccc3c(c2)c(C)c(C)n3Cc2ccccc2)cc1	2%	-22	?	-15%	7%	i
Cc1c(Cl)cccc1NS(=O)(=O)c1ccc2[nH]cc(C(=O)NC3CCCC3)c(=O)c2c1	18%	101*	0%	?	2%	i
COc1ccc(NS(=O)(=O)c2ccc(NS(=O)(=O)c3ccc4c(c3)OCCO4)cc2)cc1	26%	68*	-9%	-20%	13%	i
NCCCCC(=O)Nc1ccc(Cl)cc1C(=O)c1ccc[nH]1	.	.	8%	.	.	.
CC1=C(/C=C/C(C)=C/C=C/C(C)=C/C(=O)O)C(C)(C)CCC1	.	-7	79µM*!	?	.	i
CCOC(=O)c1c(NC(=O)c2ccc(S(=O)(=O)N(CC(C)C)CC(C)C)cc2)sc2c1CCN(CC)C2	4%	33	89µM*	-9%	0%	i
CC(C)c1nc2c(cnn2C)c(=O)n1N	.	.	-27%[57.5 µM]	.	.	.
SMILES	p53null 39C kill	GPR32 ag	NTMT1 inhibitor	FH mod	p53null 32C kill	GALC G270D up
COc1ccc(OC)c2sc(N3CCN(C(=O)c4ccco4)CC3)nc12	17%	-9	-8%	9%	-3%	i
CN(Cc1cc(Br)cc(Br)c1N)C1CCCCC1	.	95*	11%	2%[53.3 µM]	.	i
O=C1c2c(O[C@@H]3O[C@H](CO)[C@@H](O)[C@H](O)[C@H]3O)cc(O)cc2OC1(O)Cc1ccc(O)cc1 (stereo partly drawn)	.	.	-19%[29.8 µM]	0%[53.3 µM]	.	.
O=C1CCCC2=C1C(c1ccccc1Cl)N=C(c1ccccn1)N2 (stereo not drawn)	.	.	5%	.	.	.
Cc1cccc(C(=O)Nc2cccc(C(=O)OCc3cc(=O)n4nc(C(C)C)sc4n3)c2)c1	-6%	-6	1%	3%	0%	i
COc1ccccc1Nc1c2c(nc3ccc(NC(=O)c4ccc(N(C)C)cc4)cc13)CCCC2	5%	-35	-2%	?	5%	i
Cc1cc(C)c(NC(=O)Nc2ccc3snnc3c2)c(C)c1	?	63*	-1%	6%	6%	i
CCOC(=O)Nc1ccc(NCc2ccc(F)cc2)nc1N	.	-2	?	13µM*!	.	i
Cc1c(C)n(Cc2ccccc2)c2ccc(C(=O)OCCN(C)C)cc12	.	5	5.6µM*	-8%[53.3 µM]	.	i
COc1ccc(CNC(=O)C2CCN(c3nnc(C)c4c(C)n(-c5ccc(C)cc5)nc34)CC2)cc1	13µM*	1	?	-11%	?	i
Cc1ccc(CCNC(=O)c2ccc3[nH]c(C)c(C)c3c2)cc1	-2%	2	?	35µM*	-7%	i
COc1ccc(Nc2oc(-c3ccc(COc4cccc(C)c4)o3)nc2C#N)cc1	-8%	97*	5%	-9%	-15%	i
COc1ccc(S(=O)(=O)N(CCO)c2ccccc2CN(C)C/C=C/c2ccc(Cl)cc2)cc1	.	.	12%	.	.	.
COc1ccc2[nH]c3c(c2c1)CCN[C@]31CS[C@@H]2c3c(OC(C)=O)c(C)c4c(c3[C@H](COC1=O)N1[C@@H]2[C@H]2c3c(cc(C)c(OC)c3O)C[C@@H]([C@@H]1O)N2C)OCO4	.	.	9%[29.8 µM]	.	.	.
COc1cccc(CNS(=O)(=O)c2ccc3[nH]c4c(c3c2)CCCCC4)c1	31%	65*	?	?	25%	i
CC1=C[C@H]2[C@@H](CC1=O)[C@H](C)C[C@H](O)[C@H]2C(C)C	.	.	12%[57.5 µM]	-8%	.	.
